{"source": "PubChem BioAssay (NCATS)", "note": "Records with an inconclusive call do not appear. A number with no mark means an inactive call. Calls of active or inactive are those of the source. Calls come from the whole dose curve; as a rule, active = well fitted cell-killing curve with a large enough effect; inconclusive = small, poorly fitted or top-dose-only effect; inactive = flat fitted curve, though single readings scatter. Peptide text beside a SMILES is read from it. * marks the point of attachment. Cbz = O=C(OCc1ccccc1)*"}
{"experiment": "Quantitative highthroughput screen to assess conditional lethalithy of P12 Ichikawa cells grown in RPMI1640 with dialyzed fetal bovine serum (RPMI+ds) (AID 1963880); note: nearly all actives have a fitted effect of over 35% in size; note: potency is the fitted concentration of half-maximal effect;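 for viability: 100% = DMSO wells and 0% = empty wells on each plate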", "details": "ATP luminescence, 48 h; Potency: P12-Ichikawa viability; series mostly up to 45.8 µM; viability: at the top concentration", "method_in_brief": "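Each medium arm—HPLM with 10% dialyzed FBS, or RPMI1640 with 5 mM glucose and 10% untreated or dialyzed FBS—was screened against an 11-point, 3-fold compound titration for 48 h at 37 °C, with CellTiter-Glo luminescence as endpoint.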", "units": {"viability": "%"}}
{"compound": "C[N+](C)(C)CC(=O)O", "viability": 98.3}
{"compound": "COCCCN1CCC(NC(=O)c2cc(Cl)c(N)c3c2OCC3)CC1", "viability": 74.5}
{"compound": "CNC(=O)c1ccc(Nc2ncc(C(F)(F)F)c(NCc3nccnc3N(C)S(C)(=O)=O)n2)cc1", "viability": 94.3}
{"compound": "Cc1cc2c(s1)Nc1ccccc1N=C2N1CCN(C)CC1", "viability": 93.9}
{"compound": "CC1Cc2ccccc2N1NC(=O)c1ccc(Cl)c(S(N)(=O)=O)c1", "note": "(centres undefined)", "viability": 97.7}
{"compound": "Nc1[nH]c(=O)ncc1F", "viability": 95.4}
{"compound": "CC1(C)O[C@H]2CC(=O)OC[C@]23[C@H]2CC[C@@]4(C)[C@H](c5ccoc5)OC(=O)[C@H]5O[C@]54[C@]2(C)C(=O)C[C@@H]13", "viability": 95.4}
{"compound": "O=C(/C=C\\n1cnc(-c2cc(C(F)(F)F)cc(C(F)(F)F)c2)n1)NNc1cnccn1", "Potency": "588 nM (active)"}
{"compound": "CCCc1cc(C(N)=S)ccn1", "viability": 99.6}
{"compound": "C=C1C(=O)[C@@]23C(CC[C@@H]1[C@H]2O)[C@@]12CO[C@]3(O)[C@@H](O)[C@@H]1C(C)(C)CC[C@@H]2O", "note": "(some centres undefined)", "Potency": "7430 nM (active)"}
{"compound": "CCc1ccc(OCc2ccccc2C(=O)Nc2ccc3nc(C)cc(N)c3c2)cc1", "Potency": "14800 nM (active)"}
{"compound": "CC1(C)CCC(c2ccc(Cl)cc2)=C(CN2CCN(c3ccc(C(=O)NS(=O)(=O)c4ccc(N[C@H](CCN5CCOCC5)CSc5ccccc5)c(S(=O)(=O)C(F)(F)F)c4)cc3)CC2)C1", "Potency": "264 nM (active)"}
{"compound": "CC(C)C[C@@H](C=O)NC(=O)[C@H](CC(C)C)NC(=O)[C@H](CC(C)C)NC(=O)OCc1ccccc1", "note": "(Cbz-Leu-Leu-Leu-aldehyde)", "Potency": "2640 nM (active)"}
{"compound": "O=C(O)CCNC(=O)c1ccc(N=Nc2ccc(O)c(C(=O)O)c2)cc1", "viability": 104}
